# Most compounds without a hit are left out; they make up all but 2.3% or so of the library.
# M1 ag: activates human CHRM1 receptor | P11229 | CHO-K1 hM1, Fluo-8 calcium fluorescence, agonist mode; 0% DMSO, 100% acetylcholine EC100 | activation, % at 3 µM | 360,000 tested, 0.33% active | AID 588814;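 active = activation above the run's mean compound activation plus 3 SD, cut at about 16% in these data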;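 note: peak over basal fluorescence ratio within a 140 s kinetic read after compound addition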
# Target sequence (P11229 whole entry, looked up): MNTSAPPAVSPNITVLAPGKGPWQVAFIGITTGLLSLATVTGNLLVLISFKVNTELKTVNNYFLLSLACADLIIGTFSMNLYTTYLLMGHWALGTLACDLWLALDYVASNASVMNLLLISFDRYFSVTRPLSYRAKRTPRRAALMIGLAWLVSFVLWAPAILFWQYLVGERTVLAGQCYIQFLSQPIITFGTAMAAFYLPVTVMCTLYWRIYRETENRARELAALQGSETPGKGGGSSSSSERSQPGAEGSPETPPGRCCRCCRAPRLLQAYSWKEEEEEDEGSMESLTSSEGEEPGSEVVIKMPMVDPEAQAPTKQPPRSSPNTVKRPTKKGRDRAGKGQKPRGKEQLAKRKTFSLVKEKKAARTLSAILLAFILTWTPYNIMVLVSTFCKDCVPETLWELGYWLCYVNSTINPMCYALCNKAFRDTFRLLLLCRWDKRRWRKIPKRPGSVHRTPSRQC
# CHO-K1 Ca PAM: nonselective activator or artifact in parental CHO-K1 calcium assay; ATP EC20, Fluo-8 calcium fluorescence; 0% at ATP EC20, 100% at ATP max; activation, % at 3 µM; 360,000 tested, 0.02% active; AID 602247;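 active = activation above the run cutoff, the mean activation of all test compounds plus 3 SD, cut at about 40% in these data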;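 note: peak over basal fluorescence ratio in a 140 s read after ATP addition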
# M1 antag: antagonists of human M1 muscarinic receptor; inhibition, % at 3 µM; P11229; 360,000 tested, 1.3% active; CHO-K1 hM1, Fluo-8 calcium fluorescence, ACh EC80 antagonist;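 active = percent inhibition above its own plate's cutoff, namely the mean of that plate's compound wells plus 3 SD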;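 note: peak over basal fluorescence ratio during 140 s after agonist addition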
# M1 PAM: potentiates human M1 receptor response to acetylcholine | P11229 | CHO-K1 hM1, Fluo-8 calcium fluorescence, ACh EC20; 0% = ACh EC20, 100% = maximal ACh | activation, % at 3 µM | 360,000 tested, 0.088% active | AID 588819; in the data active = activation above about 19%, passing the limit was not always enough
# CHO-K1 Ca antag: counter-screen for M1 antagonists: effect in parental CHO-K1 cells. ATP-induced calcium, Fluo-8 fluorescence. inhibition, % at 3 µM. 360,000 tested, 0.6% active. AID 602250;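 active = inhibition above a per-plate cutoff, the plate's mean sample inhibition plus 3 SD, cut at about 24% in these data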
# CHO-K1 Ca ag: M1 agonist counterscreen hit in parental CHO-K1 cells; Fluo-8 calcium fluorescence; scaled to maximal ATP response, vehicle zero; activation, % at 3 µM; 360,000 tested, 0.48% active; in the data active = activation above about 15%;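 note: untransfected CHO-K1 host cells lacking M1 receptor as counterscreen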
# A number is an active result; - = inactive; . = no result given.
SMILES,M1 ag,CHO-K1 Ca PAM,M1 antag,M1 PAM,CHO-K1 Ca antag,CHO-K1 Ca ag
C=C(C)CNC(=S)N/N=C(\C)c1ccc(-n2ccnc2)cc1,-,-,-,-,-,-
COC(=O)CCC(=O)N(C)CC1CCCN(CCc2cccc(C(F)(F)F)c2)C1 (stereo not drawn),-,-,44,-,-,-
O=C(CNC(=O)c1ccc(Cl)cc1Cl)OCn1nnc2ccccc2c1=O,-,-,-,-,-,-
Cc1cc(N2CCCCC2)nc2ccccc12,-,-,-,-,-,-
CN(c1ccccc1)S(=O)(=O)c1cccc(NC(=O)c2ccc(Cl)c([N+](=O)[O-])c2)c1,-,-,37.3,-,-,-
Cc1cc(=O)[nH]c(SCC(=O)N2CCCCC2)n1,-,-,-,-,-,-
CCC(=O)Nc1c(-c2ccc(Cl)cc2)c(=O)c2ccccc2n1C,-,-,-,-,-,-
COc1ccc(NS(=O)(=O)c2cccc(C(=O)NNC(=O)CNC(=O)c3cccc(C)c3)c2)cc1,-,-,-,-,-,-
COC(=O)c1ccc(CN2CCCC(CO)(Cc3ccc(F)cc3F)C2)cc1 (stereo not drawn),-,-,47.7,-,-,-
Cc1cccnc1C(NC(=O)C1CCN(Cc2ccccc2)CC1)c1ccc(F)cc1 (stereo not drawn),-,-,-,-,-,-
O=C1Nc2ccc(Cl)cc2C(=O)C1(F)c1ccccc1 (stereo not drawn),-,-,-,-,-,17
COc1ccc(N(C)S(=O)(=O)c2cccc(C(=O)NCC(c3ccco3)N3CCCC3)c2)cc1 (stereo not drawn),-,-,-,-,-,-
N#Cc1c(-c2ccccc2)cc2nc3ccccc3n2c1N,-,-,-,-,-,-
Cc1ccc(Cl)cc1N1CCN(C(=O)CN2C(=O)c3cccc4cccc2c34)CC1,-,-,-,-,26,-
N#CC1(CCCN2CCCCC2)c2ccccc2CCc2ccccc21,-,-,68,-,-,-
CN1C[C@@H]2C(c3ccccc3)C3(c4ccccc4)CC2(C3)[C@H]1c1ccccc1 (stereo partly drawn),-,-,78,-,-,-
COc1ccccc1C(=O)NCC(=O)OCC(=O)c1cccc2ccccc12,-,-,-,-,-,-
C[N+](C)(C)CC/C=C1/c2ccccc2CSc2ccccc21,-,-,96,-,-,-
CC(C)C[C@H]1CNC(=S)N1CC1CCN(CCCC2CCCCC2)CC1,-,-,83.0,-,-,-
COc1ccc(NC(=O)CCCN2C(=O)CN(C)C2=O)cc1Cl,-,-,-,-,-,-
CCCCCC(=O)Nc1ccc(S(=O)(=O)NC2=NCCCCC2)cc1,-,-,-,-,-,-
CC(=O)N1c2ccccc2Sc2ccc3ccccc3c21,-,-,-,-,-,-
c1ccc(COc2ccc(OCCN3CCCC3)cc2)cc1,-,-,-,-,-,-
CC(C)COC(=O)NCCOC(=O)Nc1cccc(Cl)c1,-,-,25.0,-,24.4,-
CN(C)/C=N/c1cnc(C(=O)c2ccc(Cl)cc2)n1C,-,-,-,26.0,-,-
SMILES,M1 ag,CHO-K1 Ca PAM,M1 antag,M1 PAM,CHO-K1 Ca antag,CHO-K1 Ca ag
O=C(NCCCN1CCC(Cc2ccccc2)CC1)C1CC(=O)N(C2CCCC2)C1 (stereo not drawn),-,-,32.8,-,-,-
OCCN1CCN(CC(O)COc2ccc(C34CC5CC(CC(C5)C3)C4)cc2)CC1 (stereo not drawn),-,-,-,-,-,-
C#Cc1cccc(C(=O)N2CCCC(C(=O)c3ccc(OC)cc3C)C2)c1 (stereo not drawn),-,-,-,-,25,-
N#Cc1ccccc1Cn1cc(/C=C/[N+](=O)[O-])c2ccccc21,-,-,50,-,-,-
N#CCC(=O)N1CCN(C(c2ccccc2)c2ccccc2)CC1,-,-,-,-,-,-
COc1ccc(OCC(=O)NC2CCCN(Cc3ccc(Cl)cc3)C2)cc1 (stereo not drawn),-,-,-,-,-,-
CN(C)S(=O)(=O)N1CCC(Oc2cccc(C(=O)NCCC3=CCCCC3)c2)CC1,-,-,-,-,-,16
CN(C(=O)c1ccccc1C(=O)OCC(=O)Nc1ccccc1)c1ccccc1,-,-,-,-,-,-
CCN(CC)CCN1C(=O)C2C3c4ccccc4C(c4ccccc43)C2C1=O (stereo not drawn),-,-,-,-,-,-
Cc1nc(NC(=O)COC(=O)CCc2ccccc2)c(Cl)cc1Cl,-,-,-,25,-,-
COc1ccc(C(=O)N/C(=C/c2ccc(Cl)cc2)C(=O)Nc2ccc(C(=O)O)cc2)cc1,-,-,-,-,25,-
CC(O)(Cc1ccccn1)Cc1ccccn1,-,-,-,-,-,-
CCCCC(CC)C1OCC(C[N+]2(C)CCOCC2)O1 (stereo not drawn),-,-,43,-,-,-
NC(=O)c1ccsc1NC(=O)CN1CCN(S(=O)(=O)c2ccccc2C(F)(F)F)CC1,-,-,-,-,-,16
O=C(Nc1ccc(F)c(Cl)c1)c1ccccc1NC(=O)C1CCCCC1C(=O)O (stereo not drawn),-,-,-,-,25.6,-
CCN(CC)c1ccc(/C=C(\C#N)C(N)=O)cc1,-,-,-,-,-,-
CCOc1ccc(NS(=O)(=O)c2ccc(C(=O)N3CCCCCC3)cc2)cc1,22,-,-,-,-,15
Cc1c(NC(=O)/C(=C/c2cccs2)c2cccs2)c(=O)n(-c2ccccc2)n1C,-,-,54,-,-,-
CN(Cc1nccn1C)C(=O)c1ccc2nc(Cc3ccccc3F)oc2c1,-,-,48.0,-,-,-
Cc1cc(NS(=O)(=O)c2ccc(NC(=O)c3ccccc3F)cc2)no1,-,-,-,-,-,-
COCCNC(=O)CN1C(=O)CSc2ccc(S(=O)(=O)N3CCOCC3)cc21,-,-,-,-,-,-
Cc1cc(/C=C(\C#N)C(N)=O)c(C)n1-c1ccc(N2CCOCC2)c([N+](=O)[O-])c1,34,-,-,-,-,-
CC(=O)NCCn1c(C)cc2ccccc21,-,-,-,-,-,-
Cc1cc(OCC(=O)Nc2ccc(CN3CCOCC3)cc2)ccc1Cl,-,-,-,-,-,-
CC1CCCCN1CCNC(=O)c1cc2c(-c3ccccc3F)nn(C)c2s1 (stereo not drawn),-,-,-,-,-,-

# Compound activity (PubChem BioAssay)
